What was measured:
Assay in all cases: log2 ratio of Biotin-Ahx-Ub-VS probe labelling (fragment/DMSO); higher = less target engagement (more negative = stronger competition), active = hit call of the paper (q ≤ 0.05, log2 ratio ≤ -1)
Conditions in all cases: compound concentration: 200 uM; treatment time: 3 h
USP34 = USP34 (UniProt Q70CQ2)
Summary of the method: (§1)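 Fragment (200 µM) or vehicle was incubated for 3 h with triplicate HEK293T lysate samples of 495 µg, which were then treated with Biotin-Ahx-Ub-VS at 0.5 µM final for 1 h. Labelled DUBs were enriched on NeutrAvidin, digested with LysC and trypsin, and analysed by diaPASEF LC-MS/MS. Values are average log2 fragment/vehicle ratios from an unpaired t-test on global-median-normalised Spectronaut label-free quantities, using proteins with ≥2 unique peptides.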

USP36 = molecular target: T1, USP36 (UniProt Q9P275)
T1 sequence (whole entry): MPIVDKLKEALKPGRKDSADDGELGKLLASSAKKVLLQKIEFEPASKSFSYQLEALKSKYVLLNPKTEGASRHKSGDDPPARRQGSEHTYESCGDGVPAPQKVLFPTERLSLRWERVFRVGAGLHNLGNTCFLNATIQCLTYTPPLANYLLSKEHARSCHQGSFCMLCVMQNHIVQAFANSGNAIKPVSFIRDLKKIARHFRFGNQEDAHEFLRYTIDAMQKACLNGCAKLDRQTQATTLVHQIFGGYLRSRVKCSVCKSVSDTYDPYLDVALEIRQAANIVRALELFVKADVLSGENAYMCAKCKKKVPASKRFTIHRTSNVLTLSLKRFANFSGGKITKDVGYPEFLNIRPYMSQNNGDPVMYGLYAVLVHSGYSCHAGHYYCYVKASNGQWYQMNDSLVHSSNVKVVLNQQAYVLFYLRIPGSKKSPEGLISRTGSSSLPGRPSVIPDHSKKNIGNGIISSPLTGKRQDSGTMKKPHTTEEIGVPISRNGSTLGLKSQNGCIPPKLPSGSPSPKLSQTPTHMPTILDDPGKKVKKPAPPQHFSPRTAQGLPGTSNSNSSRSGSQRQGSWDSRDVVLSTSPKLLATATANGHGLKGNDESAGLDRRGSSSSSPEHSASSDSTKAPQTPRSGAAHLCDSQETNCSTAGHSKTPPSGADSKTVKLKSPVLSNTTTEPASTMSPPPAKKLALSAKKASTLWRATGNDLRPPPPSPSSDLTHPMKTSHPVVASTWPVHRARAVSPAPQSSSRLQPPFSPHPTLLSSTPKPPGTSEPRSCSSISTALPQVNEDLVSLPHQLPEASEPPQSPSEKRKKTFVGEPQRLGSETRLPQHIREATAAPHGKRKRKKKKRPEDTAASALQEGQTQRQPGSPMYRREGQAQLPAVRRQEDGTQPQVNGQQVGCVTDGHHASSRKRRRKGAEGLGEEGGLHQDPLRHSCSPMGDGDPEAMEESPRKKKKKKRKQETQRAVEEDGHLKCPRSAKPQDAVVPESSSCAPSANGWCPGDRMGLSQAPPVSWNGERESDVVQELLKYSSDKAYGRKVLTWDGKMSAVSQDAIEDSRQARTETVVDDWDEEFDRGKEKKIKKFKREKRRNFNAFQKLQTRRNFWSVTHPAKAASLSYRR
Summary of the method: as §1

USP38 = molecular target: T2, USP38 (UniProt Q8NB14)
T2 sequence (whole entry): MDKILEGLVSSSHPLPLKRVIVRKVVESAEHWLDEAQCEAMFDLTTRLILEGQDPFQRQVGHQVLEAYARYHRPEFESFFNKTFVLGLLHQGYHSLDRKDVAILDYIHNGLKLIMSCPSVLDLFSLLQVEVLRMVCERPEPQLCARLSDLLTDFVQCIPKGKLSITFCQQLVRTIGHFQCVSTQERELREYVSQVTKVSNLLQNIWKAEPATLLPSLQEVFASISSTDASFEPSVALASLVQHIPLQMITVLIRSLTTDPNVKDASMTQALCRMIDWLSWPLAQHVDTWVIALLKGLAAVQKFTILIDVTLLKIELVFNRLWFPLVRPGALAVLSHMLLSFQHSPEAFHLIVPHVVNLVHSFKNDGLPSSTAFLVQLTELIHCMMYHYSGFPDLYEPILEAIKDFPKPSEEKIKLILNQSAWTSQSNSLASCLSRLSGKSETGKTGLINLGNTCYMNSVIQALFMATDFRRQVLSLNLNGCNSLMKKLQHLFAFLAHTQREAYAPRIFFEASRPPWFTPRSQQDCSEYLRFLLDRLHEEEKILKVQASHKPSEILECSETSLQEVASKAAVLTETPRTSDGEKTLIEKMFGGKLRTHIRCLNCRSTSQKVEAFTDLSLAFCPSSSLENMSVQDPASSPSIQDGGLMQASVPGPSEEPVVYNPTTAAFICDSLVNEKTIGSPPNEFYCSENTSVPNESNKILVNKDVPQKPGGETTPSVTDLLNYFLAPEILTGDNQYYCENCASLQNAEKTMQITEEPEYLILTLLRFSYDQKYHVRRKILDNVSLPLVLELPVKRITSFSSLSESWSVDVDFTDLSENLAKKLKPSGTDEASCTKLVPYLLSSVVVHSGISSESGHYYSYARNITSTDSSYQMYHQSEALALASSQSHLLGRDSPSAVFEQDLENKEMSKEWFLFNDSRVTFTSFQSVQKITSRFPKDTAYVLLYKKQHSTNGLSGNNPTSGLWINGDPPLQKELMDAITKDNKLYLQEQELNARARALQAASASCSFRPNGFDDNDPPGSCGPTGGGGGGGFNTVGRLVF
Summary of the method: as §1

USP39 = molecular target: T3, USP39 (UniProt Q53GS9)
T3 sequence (whole entry): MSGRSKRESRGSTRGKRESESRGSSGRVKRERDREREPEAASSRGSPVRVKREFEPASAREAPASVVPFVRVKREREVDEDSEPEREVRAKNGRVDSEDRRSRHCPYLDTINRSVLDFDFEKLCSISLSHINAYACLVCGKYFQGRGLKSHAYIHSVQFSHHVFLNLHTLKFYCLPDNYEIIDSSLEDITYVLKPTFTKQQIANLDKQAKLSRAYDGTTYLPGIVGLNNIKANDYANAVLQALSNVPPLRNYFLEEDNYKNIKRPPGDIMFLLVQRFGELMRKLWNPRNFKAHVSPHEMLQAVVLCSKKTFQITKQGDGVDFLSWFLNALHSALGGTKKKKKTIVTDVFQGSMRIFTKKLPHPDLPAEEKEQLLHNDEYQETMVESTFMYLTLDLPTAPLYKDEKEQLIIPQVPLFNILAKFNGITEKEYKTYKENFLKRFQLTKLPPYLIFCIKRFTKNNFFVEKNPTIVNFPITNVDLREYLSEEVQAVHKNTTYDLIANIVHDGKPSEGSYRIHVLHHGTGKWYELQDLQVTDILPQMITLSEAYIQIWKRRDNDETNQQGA
Summary of the method: as §1

USP4 = molecular target: T4, USP4 (UniProt Q13107)
T4 sequence (whole entry): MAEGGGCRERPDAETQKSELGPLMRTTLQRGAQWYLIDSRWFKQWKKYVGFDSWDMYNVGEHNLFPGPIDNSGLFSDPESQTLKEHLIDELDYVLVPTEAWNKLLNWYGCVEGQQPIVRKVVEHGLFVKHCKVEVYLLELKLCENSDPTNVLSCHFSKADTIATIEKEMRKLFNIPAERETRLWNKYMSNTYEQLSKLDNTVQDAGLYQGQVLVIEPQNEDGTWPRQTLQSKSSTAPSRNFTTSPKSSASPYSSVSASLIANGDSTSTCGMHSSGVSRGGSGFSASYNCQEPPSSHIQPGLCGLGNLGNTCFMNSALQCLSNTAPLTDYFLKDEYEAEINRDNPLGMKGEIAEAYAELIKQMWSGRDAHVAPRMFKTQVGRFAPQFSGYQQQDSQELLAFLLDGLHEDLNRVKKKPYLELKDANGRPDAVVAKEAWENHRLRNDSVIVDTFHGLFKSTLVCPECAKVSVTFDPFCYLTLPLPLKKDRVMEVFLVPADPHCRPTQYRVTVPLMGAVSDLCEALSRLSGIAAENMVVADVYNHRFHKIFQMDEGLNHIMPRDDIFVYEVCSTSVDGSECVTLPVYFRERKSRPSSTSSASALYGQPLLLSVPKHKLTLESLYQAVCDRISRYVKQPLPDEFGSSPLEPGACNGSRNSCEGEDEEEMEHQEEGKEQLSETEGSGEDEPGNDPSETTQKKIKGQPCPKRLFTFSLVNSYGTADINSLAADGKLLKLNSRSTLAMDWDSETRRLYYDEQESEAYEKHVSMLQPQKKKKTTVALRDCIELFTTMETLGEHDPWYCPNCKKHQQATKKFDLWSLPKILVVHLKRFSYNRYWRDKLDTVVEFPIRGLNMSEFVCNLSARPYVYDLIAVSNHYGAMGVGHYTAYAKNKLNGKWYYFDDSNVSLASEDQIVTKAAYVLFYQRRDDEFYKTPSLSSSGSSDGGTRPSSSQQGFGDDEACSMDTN
Summary of the method: as §1

Measured: log2 ratio of Biotin-Ahx-Ub-VS probe labelling

Sequence of USP34 (Q70CQ2 whole entry, the tested form may be a part): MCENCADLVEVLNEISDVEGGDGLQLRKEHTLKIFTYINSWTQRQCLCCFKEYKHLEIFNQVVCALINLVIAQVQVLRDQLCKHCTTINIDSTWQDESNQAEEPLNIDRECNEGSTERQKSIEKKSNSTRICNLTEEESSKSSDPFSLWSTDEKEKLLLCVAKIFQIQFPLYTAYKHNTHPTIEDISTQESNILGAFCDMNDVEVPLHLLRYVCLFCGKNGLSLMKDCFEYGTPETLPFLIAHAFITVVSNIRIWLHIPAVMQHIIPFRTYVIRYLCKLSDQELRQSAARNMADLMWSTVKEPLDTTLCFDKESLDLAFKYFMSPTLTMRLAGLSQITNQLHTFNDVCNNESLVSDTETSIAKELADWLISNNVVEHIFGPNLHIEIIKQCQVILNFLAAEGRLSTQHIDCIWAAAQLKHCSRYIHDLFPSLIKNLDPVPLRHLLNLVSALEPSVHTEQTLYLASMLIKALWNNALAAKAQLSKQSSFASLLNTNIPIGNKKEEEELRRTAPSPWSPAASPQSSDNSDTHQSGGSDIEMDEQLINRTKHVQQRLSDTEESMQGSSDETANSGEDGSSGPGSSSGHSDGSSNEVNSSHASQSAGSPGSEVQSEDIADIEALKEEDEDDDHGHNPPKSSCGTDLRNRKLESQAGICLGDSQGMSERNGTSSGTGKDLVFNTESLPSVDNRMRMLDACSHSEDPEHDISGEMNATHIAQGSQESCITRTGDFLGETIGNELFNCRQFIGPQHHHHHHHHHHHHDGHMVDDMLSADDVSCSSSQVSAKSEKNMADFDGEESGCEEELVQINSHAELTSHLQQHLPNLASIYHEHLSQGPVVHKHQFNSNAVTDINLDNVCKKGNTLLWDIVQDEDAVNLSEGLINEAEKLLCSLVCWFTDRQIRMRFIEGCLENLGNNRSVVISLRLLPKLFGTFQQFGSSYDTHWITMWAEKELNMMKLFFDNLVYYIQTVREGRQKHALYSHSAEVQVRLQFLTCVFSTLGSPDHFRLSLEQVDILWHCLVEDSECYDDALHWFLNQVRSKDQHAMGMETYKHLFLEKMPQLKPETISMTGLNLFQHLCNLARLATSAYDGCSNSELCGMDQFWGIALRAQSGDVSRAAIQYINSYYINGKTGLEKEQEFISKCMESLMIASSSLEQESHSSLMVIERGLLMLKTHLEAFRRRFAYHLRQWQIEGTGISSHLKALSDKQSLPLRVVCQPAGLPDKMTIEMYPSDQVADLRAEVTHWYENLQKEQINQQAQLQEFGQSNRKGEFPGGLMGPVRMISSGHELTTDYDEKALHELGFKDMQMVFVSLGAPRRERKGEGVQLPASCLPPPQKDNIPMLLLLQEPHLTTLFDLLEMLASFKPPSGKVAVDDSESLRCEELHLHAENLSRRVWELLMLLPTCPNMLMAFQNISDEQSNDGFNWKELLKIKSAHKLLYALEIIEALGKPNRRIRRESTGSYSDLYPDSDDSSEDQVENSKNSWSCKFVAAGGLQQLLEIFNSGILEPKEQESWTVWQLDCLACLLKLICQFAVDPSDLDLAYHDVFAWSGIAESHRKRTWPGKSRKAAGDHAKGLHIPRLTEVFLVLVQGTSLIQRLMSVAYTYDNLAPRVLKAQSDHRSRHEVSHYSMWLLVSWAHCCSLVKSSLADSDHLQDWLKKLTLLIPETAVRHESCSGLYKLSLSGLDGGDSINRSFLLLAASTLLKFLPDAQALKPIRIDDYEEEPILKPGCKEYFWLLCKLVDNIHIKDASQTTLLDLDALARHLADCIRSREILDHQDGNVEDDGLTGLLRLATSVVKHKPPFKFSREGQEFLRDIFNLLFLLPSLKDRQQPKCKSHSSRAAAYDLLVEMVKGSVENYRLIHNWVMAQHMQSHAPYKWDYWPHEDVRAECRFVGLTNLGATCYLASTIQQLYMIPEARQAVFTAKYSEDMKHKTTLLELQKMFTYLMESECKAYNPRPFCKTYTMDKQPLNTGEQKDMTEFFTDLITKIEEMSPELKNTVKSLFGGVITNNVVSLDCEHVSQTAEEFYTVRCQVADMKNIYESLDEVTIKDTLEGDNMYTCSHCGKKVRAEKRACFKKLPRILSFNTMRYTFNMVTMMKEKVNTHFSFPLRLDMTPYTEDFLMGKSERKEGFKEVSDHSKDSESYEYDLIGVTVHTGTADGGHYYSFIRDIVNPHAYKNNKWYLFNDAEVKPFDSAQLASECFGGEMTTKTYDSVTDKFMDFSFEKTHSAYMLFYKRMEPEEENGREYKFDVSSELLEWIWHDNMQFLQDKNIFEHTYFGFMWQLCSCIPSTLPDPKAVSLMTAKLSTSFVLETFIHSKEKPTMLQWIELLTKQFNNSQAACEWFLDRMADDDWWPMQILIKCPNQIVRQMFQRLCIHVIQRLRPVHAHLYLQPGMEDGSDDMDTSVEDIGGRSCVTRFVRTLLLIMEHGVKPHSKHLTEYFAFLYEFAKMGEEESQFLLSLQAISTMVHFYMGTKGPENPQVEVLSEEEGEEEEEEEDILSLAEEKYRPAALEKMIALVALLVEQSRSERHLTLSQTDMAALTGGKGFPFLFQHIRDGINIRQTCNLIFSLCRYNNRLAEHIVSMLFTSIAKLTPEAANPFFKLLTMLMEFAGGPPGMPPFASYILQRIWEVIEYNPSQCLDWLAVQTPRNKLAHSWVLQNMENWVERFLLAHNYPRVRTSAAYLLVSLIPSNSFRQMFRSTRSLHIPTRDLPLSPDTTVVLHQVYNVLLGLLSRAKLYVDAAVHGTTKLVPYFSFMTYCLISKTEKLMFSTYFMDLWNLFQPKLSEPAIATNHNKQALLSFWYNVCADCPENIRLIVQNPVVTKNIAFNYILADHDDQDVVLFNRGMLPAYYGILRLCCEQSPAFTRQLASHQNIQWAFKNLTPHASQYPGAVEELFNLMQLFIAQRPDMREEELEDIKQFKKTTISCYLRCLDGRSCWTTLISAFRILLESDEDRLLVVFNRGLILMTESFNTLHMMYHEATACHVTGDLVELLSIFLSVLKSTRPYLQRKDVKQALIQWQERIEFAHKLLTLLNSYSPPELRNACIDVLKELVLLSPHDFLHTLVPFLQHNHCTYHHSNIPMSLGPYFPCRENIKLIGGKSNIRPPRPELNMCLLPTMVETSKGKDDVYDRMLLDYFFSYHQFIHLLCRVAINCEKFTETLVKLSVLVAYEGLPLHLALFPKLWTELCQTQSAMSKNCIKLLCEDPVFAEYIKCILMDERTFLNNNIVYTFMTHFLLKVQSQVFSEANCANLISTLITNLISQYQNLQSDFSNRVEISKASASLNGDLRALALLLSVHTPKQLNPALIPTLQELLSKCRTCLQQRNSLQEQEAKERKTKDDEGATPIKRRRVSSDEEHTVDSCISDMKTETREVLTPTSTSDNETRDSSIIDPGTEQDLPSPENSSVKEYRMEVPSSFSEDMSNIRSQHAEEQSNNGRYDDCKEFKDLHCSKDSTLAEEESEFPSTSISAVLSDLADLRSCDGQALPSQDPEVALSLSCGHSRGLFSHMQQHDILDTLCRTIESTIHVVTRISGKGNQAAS

Cc1cccc2nc(CCNC(=O)CCl)cn12.Cl
inactive: USP34 -0.19 | USP36 -0.179 | USP38 -0.0583 | USP39 0.203 | USP4 -0.184

— the supplement of paper PMC11732987, “Enantioselective OTUD7B fragment discovery through chemoproteomics screening and high-throughput optimisation” (Communications Chemistry, 2025)
